What all share (experiment): peptide microarray binding signal (635 nm), min-max normalized on array (fraction of array maximum); higher = stronger binding
Holding throughout (conditions): peptide region: H3 20-32

Test [1] concerns the target T1, HaloTag-ATRX ADD domain (163-292).
T1 chain: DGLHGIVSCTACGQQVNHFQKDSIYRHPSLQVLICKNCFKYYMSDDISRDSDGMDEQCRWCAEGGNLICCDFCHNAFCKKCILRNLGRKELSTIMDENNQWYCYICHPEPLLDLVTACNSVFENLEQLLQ
The method in brief: (§1)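 Within each library, mean intensities of triplicate spots were min-max scaled to give the binding signal. The spots were histone 13-mer peptide–cellulose conjugates on nitrocellulose with a Cy3 tracer, blocked overnight at 4°C. They were then probed for 1 h at 4°C using biotin-labelled HaloTag reader fusions (10 nM to 1 μM) with streptavidin-Alexa Fluor 647 or rabbit histone antibodies (1:10,000 to 1:2,000) with anti-rabbit Alexa 647, and scanned at 635 nm for signal and 532 nm for misprints on an Axon GenePix 4000B.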

Test [2] has as its target HaloTag-ING2 PHD (mouse Ing2 200-280). The gist of the method: as §1
Test [3] concerns the target anti-H3K4me3 antibody ab8580. The method in brief:
as §1

Test [4] deals with anti-H3K9me3 antibody ab8898. The method in brief:
as §1

The mark [5] stands for this setting: peptide modifications: H3K23me1 H3K27ac, binder concentration: 1:2,000 dilution.
Where [6] appears, read: peptide modifications: H3K23me1 H3K27ac, binder concentration: 1:10,000 dilution.
Where [7] appears, read: peptide modifications: H3K23ac H3K27ac, binder concentration: 1:2,000 dilution.
Where [8] appears, read: peptide modifications: H3K23ac H3K27ac, binder concentration: 1:10,000 dilution.
The mark [9] stands for this setting: peptide modifications: H3K23ac, binder concentration: 1:2,000 dilution.
[10] abbreviates: peptide modifications: H3K23ac, binder concentration: 1:10,000 dilution.
Setting [11] is: peptide modifications: H3K23me1, binder concentration: 1:2,000 dilution.
Setting [12] is: peptide modifications: H3K23me1, binder concentration: 1:10,000 dilution.
Setting [13] is: peptide modifications: H3K23ac H3K27me1, binder concentration: 1:2,000 dilution.
Setting [14] is: peptide modifications: H3K23ac H3K27me1, binder concentration: 1:10,000 dilution.
[15] abbreviates: peptide modifications: H3K23ac H3K27me2, binder concentration: 1:2,000 dilution.
[16] abbreviates: peptide modifications: H3K23ac H3K27me2, binder concentration: 1:10,000 dilution.
The mark [17] stands for this setting: peptide modifications: H3K23me1 H3K27me1, binder concentration: 1:2,000 dilution.
[18] abbreviates: peptide modifications: H3K23me1 H3K27me1, binder concentration: 1:10,000 dilution.
Where [19] appears, read: peptide modifications: H3K23ac H3K27me3, binder concentration: 1:2,000 dilution.
Where [20] appears, read: peptide modifications: H3K23ac H3K27me3, binder concentration: 1:10,000 dilution.
[21] abbreviates: peptide modifications: H3K23me1 H3K27me3, binder concentration: 1:2,000 dilution.
Where [22] appears, read: peptide modifications: H3K23me1 H3K27me3, binder concentration: 1:10,000 dilution.
The mark [23] stands for this setting: peptide modifications: H3K23me1 H3K27me2, binder concentration: 1:2,000 dilution.
The mark [24] stands for this setting: peptide modifications: H3K23me1 H3K27me2, binder concentration: 1:10,000 dilution.

± gives the standard deviation.

Regarding LATKAARKSAPAT [H3 20-32 L A T Kme A A R Kac S A P A T], the “peptide microarray binding signal” value is 0.0232 ± 0.00051 in test [1] (peptide modifications: H3K23me1 H3K27ac, binder concentration: 50 nM); 0.0506 ± 0.0021 in test [1] (peptide modifications: H3K23me1 H3K27ac, binder concentration: 500 nM); 0.058 ± 0.0036 in test [2] (peptide modifications: H3K23me1 H3K27ac, binder concentration: 10 nM); 0.0801 ± 0.006 in test [2] (peptide modifications: H3K23me1 H3K27ac, binder concentration: 100 nM); 0.0267 ± 0.0037 in test [3] (setting [5]); 0.0268 ± 0.003 in test [3] (setting [6]). Besides, the figures for the “peptide microarray binding signal” value in test [4] (setting [5]) and in test [4] (setting [6]) were 0.0161 ± 0.0018 and 0.0113 ± 0.0012, respectively.

For the molecule LATKAARKSAPAT [H3 20-32 L A T Kac A A R Kac S A P A T], the “peptide microarray binding signal” value came to 0.0196 ± 0.0013 in test [1] (peptide modifications: H3K23ac H3K27ac, binder concentration: 50 nM); 0.0397 ± 0.0034 in test [1] (peptide modifications: H3K23ac H3K27ac, binder concentration: 500 nM); 0.0424 ± 0.0038 in test [2] (peptide modifications: H3K23ac H3K27ac, binder concentration: 10 nM); 0.0536 ± 0.0026 in test [2] (peptide modifications: H3K23ac H3K27ac, binder concentration: 100 nM); 0.0164 ± 0.0012 in test [3] (setting [7]); 0.0172 ± 0.00041 in test [3] (setting [8]). Moreover, the “peptide microarray binding signal” value in test [4] (setting [7]) came to 0.016 ± 0.002; in test [4] (setting [8]) it was 0.00848 ± 0.00094.

As to LATKAARKSAPAT [H3 20-32 L A T Kac A A R K S A P A T], the “peptide microarray binding signal” value in test [1] (peptide modifications: H3K23ac, binder concentration: 50 nM) came out at 0.00514 ± 8.6e-05; in test [1] (peptide modifications: H3K23ac, binder concentration: 500 nM), 0.00843 ± 0.00057; in test [2] (peptide modifications: H3K23ac, binder concentration: 10 nM), 0.0139 ± 0.0003; in test [2] (peptide modifications: H3K23ac, binder concentration: 100 nM), 0.021 ± 0.00086; in test [3] (setting [9]) it was 0.00479 ± 0.00097; in test [3] (setting [10]), 0.00388 ± 0.00011. The “peptide microarray binding signal” value in test [4] (setting [9]) is 0.002703 ± 1.4e-05; in test [4] (setting [10]) it was 0.00265 ± 8.4e-05.

In the case of LATKAARKSAPAT [H3 20-32 L A T Kme A A R K S A P A T], the “peptide microarray binding signal” value worked out at 0.0042 ± 0.00011 in test [1] (peptide modifications: H3K23me1, binder concentration: 50 nM); 0.00714 ± 0.00042 in test [1] (peptide modifications: H3K23me1, binder concentration: 500 nM); 0.0107 ± 0.00011 in test [2] (peptide modifications: H3K23me1, binder concentration: 10 nM); 0.0176 ± 0.00097 in test [2] (peptide modifications: H3K23me1, binder concentration: 100 nM); 0.00564 ± 0.0011 in test [3] (setting [11]); 0.0116 ± 0.0039 in test [3] (setting [12]). For the same molecule, the figures for the “peptide microarray binding signal” value in test [4] (setting [11]) and in test [4] (setting [12]) were 0.00267 ± 0.00032 and 0.00242 ± 0.00013, respectively.

For LATKAARKSAPAT [H3 20-32 L A T Kac A A R Kme S A P A T], the “peptide microarray binding signal” value in test [1] (peptide modifications: H3K23ac H3K27me1, binder concentration: 50 nM) came out at 0.0068 ± 0.00024; in test [1] (peptide modifications: H3K23ac H3K27me1, binder concentration: 500 nM), 0.0141 ± 0.0013; in test [2] (peptide modifications: H3K23ac H3K27me1, binder concentration: 10 nM), 0.0291 ± 0.00095; in test [2] (peptide modifications: H3K23ac H3K27me1, binder concentration: 100 nM), 0.0373 ± 0.0027; in test [3] (setting [13]) it was 0.0154 ± 0.0014; in test [3] (setting [14]), 0.0175 ± 0.003. The “peptide microarray binding signal” value came to 0.00459 ± 0.00035 in test [4] (setting [13]) and 0.00513 ± 0.00045 in test [4] (setting [14]).

Take LATKAARKSAPAT [H3 20-32 L A T Kac A A R Kme2 S A P A T]: the “peptide microarray binding signal” value in test [1] (peptide modifications: H3K23ac H3K27me2, binder concentration: 50 nM) amounted to 0.00426 ± 0.0002; in test [1] (peptide modifications: H3K23ac H3K27me2, binder concentration: 500 nM), 0.00929 ± 0.0011; in test [2] (peptide modifications: H3K23ac H3K27me2, binder concentration: 10 nM) it was 0.0152 ± 0.0015; in test [2] (peptide modifications: H3K23ac H3K27me2, binder concentration: 100 nM) it was 0.0206 ± 0.00053; in test [3] (setting [15]), 0.00765 ± 0.0019; in test [3] (setting [16]), 0.00719 ± 0.00029. Moreover, the figures for the “peptide microarray binding signal” value in test [4] (setting [15]) and in test [4] (setting [16]) were 0.00344 ± 0.001 and 0.00329 ± 0.00032, respectively.

In the case of LATKAARKSAPAT [H3 20-32 L A T Kme A A R Kme S A P A T], the “peptide microarray binding signal” value in test [1] (peptide modifications: H3K23me1 H3K27me1, binder concentration: 50 nM) was found to be 0.00404 ± 0.00027; in test [1] (peptide modifications: H3K23me1 H3K27me1, binder concentration: 500 nM), 0.00976 ± 0.00044; in test [2] (peptide modifications: H3K23me1 H3K27me1, binder concentration: 10 nM), 0.015 ± 0.00066; in test [2] (peptide modifications: H3K23me1 H3K27me1, binder concentration: 100 nM), 0.0215 ± 0.0021; in test [3] (setting [17]), 0.0102 ± 0.0036; in test [3] (setting [18]) it was 0.01 ± 0.00092. The “peptide microarray binding signal” value in test [4] (setting [17]) turned out to be 0.00488 ± 0.00067; in test [4] (setting [18]), 0.0045 ± 0.00019.

Consider LATKAARKSAPAT [H3 20-32 L A T Kac A A R Kme3 S A P A T], for which the “peptide microarray binding signal” value turned out to be 0.006363 ± 3.7e-05 in test [1] (peptide modifications: H3K23ac H3K27me3, binder concentration: 50 nM); 0.00867 ± 0.00016 in test [1] (peptide modifications: H3K23ac H3K27me3, binder concentration: 500 nM); 0.0207 ± 0.00046 in test [2] (peptide modifications: H3K23ac H3K27me3, binder concentration: 10 nM); 0.0281 ± 0.00085 in test [2] (peptide modifications: H3K23ac H3K27me3, binder concentration: 100 nM); 0.0464 ± 0.0087 in test [3] (setting [19]); 0.044 ± 0.0054 in test [3] (setting [20]). The results for the “peptide microarray binding signal” value in test [4] (setting [19]) and in test [4] (setting [20]) were 0.253 ± 0.019 and 0.122 ± 0.0084, respectively.

As for LATKAARKSAPAT [H3 20-32 L A T Kme A A R Kme3 S A P A T], the “peptide microarray binding signal” value in test [1] (peptide modifications: H3K23me1 H3K27me3, binder concentration: 50 nM) was 0.005266 ± 3.8e-05; in test [1] (peptide modifications: H3K23me1 H3K27me3, binder concentration: 500 nM), 0.00848 ± 0.00016; in test [2] (peptide modifications: H3K23me1 H3K27me3, binder concentration: 10 nM), 0.0135 ± 0.00027; in test [2] (peptide modifications: H3K23me1 H3K27me3, binder concentration: 100 nM), 0.01991 ± 8.1e-05; in test [3] (setting [21]), 0.0287 ± 0.0026; in test [3] (setting [22]), 0.0313 ± 0.0019. Besides, the “peptide microarray binding signal” value in test [4] (setting [21]) turned out to be 0.078 ± 0.0011; in test [4] (setting [22]), 0.0363 ± 0.0019.

On to LATKAARKSAPAT [H3 20-32 L A T Kme A A R Kme2 S A P A T], for which the “peptide microarray binding signal” value in test [1] (peptide modifications: H3K23me1 H3K27me2, binder concentration: 50 nM) was found to be 0.00395 ± 5.6e-05; in test [1] (peptide modifications: H3K23me1 H3K27me2, binder concentration: 500 nM) it was 0.002619 ± 2.1e-05; in test [2] (peptide modifications: H3K23me1 H3K27me2, binder concentration: 10 nM), 0.00537 ± 9.5e-05; in test [2] (peptide modifications: H3K23me1 H3K27me2, binder concentration: 100 nM), 0.00539 ± 7.3e-05; in test [3] (setting [23]), 0.00217 ± 0.00021; in test [3] (setting [24]), 0.00331 ± 4.7e-05. The “peptide microarray binding signal” value was 0.0018 ± 6.4e-05 in test [4] (setting [23]) and 0.00161 ± 3.1e-05 in test [4] (setting [24]).
